Sampled rows, rich in hits. Any-hit rate of the full collection: about 7.9%.
FMDV antiviral: blocks foot and mouth disease virus; Potency, µM (doses to about 57.9 µM), for inactives: at the top dose activity change, negative = inhibition, hits mostly inhibitors; FMDV antiviral cell-based qHTS; 410,000 compounds, 1.2% hits; calls by dose curve; tested in HEK293T cells; also: read-out not given here; potency is read from the fitted curve at half-maximal effect; nearly all actives have a fitted effect of over 45% in size
HCV inhibitor: HCV inhibition; Huh7.5.1 HCVcc-Cre infection, luciferase reporter, 44 h; Potency, µM (top dose mostly 41.8 µM), for inactives: at the top dose activity change, negative = inhibition, usual class: inhibitors; 340,000 compounds, 3.4% hits; active = well fitted inhibition curve with a large enough effect; inconclusive = small, poorly fitted or top-dose-only effect, or another doubt; inactive = no such curve, though single readings can be large or run the other way; also: potency is read from the fitted curve at half-maximal effect
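A cell-based infection assay in which seeded cells (1,000 per well) receive test compound after 4 h, are inoculated with HCVcc-Cre at approximately 0.5 moi, and are incubated 44 h before luminescence detection.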
MARV entry inh: inhibitors of Marburg virus binding or cell entry; Marburg virus pseudotyped entry inhibition, cell reporter; Potency, µM (doses to about 37.8 µM), inactives show at the highest dose activity change, negative = inhibition, usual class: inhibitors; 300,000 compounds, 1.8% hits; AID 540276; calls by dose curve; tested in HEK293 cells; also: potency is read from the fitted curve at half-maximal effect
HCMV antiviral: human cytomegalovirus inhibition. activity change, negative = inhibition, % at 57.5 µM. HFF cells, HCMV-luciferase reporter, 72 h; hits give low values. 410,000 compounds, 4.5% hits; in the data active = activity change below about -60%; inconclusive = no clear call, values can overlap the other calls; inactive = above about -39%
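Steps: HFFs plated, 16 h 37C; compounds added; HCMV-luciferase added to MOI 1 PFU/cell; 72 h 37C; OneGlo reagent, 5 min room temperature; luminescence read, normalized to controls.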
Lassa entry inh: Lassa virus entry inhibition. 300,000 compounds, 1.2% hits. Potency, µM (top dose mostly 37.9 µM), for inactives: at the top dose activity change, negative = inhibition, usual class: inhibitors. Lassa virus pseudotype entry inhibition, cell reporter. AID 540256; calls by dose curve; tested in HEK293 cells; also: potency is read from the fitted curve at half-maximal effect; nearly all actives have a fitted effect of over 50% in size
The depositor's hits bear a star; ? = inconclusive; / = no result given; ! = not confirmed by another sample; [ ] = dose if it differs, or a comment. % is scaled to controls: 0 for no effect and ±100 for the full control effect.

SMILES | FMDV antiviral | HCV inhibitor | MARV entry inh | HCMV antiviral | Lassa entry inh
CC(C)n1ncc2c(C(=O)Nc3ccc(S(C)(=O)=O)cc3)cc(C3CC3)nc21 | 0.0% | 5.62µM* | / | 3.2 | /
COCCOC(=O)C1=C(C)NC(=O)NC1c1cn(-c2ccccc2)nc1-c1ccccc1 (stereo unspecified) | 23.0% | / | ? | -8.6 | -26.4%[46.1 µM]
CCCOc1ccc(C(O)(CCC)CCN2CCCCC2)cc1 (stereo unspecified) | 0.0% | 8.91µM* | -28.9% | -17.0 | ?
COc1ccc(/C=N/NC(=O)c2nc(-c3ccccc3)cc(-c3ccccc3)n2)cc1 | -8.0% | 10µM* | ? | ? | ?
CCO[C@H]1[C@H](NC(=O)c2cccnc2)c2ccccc2C12CCN(C(=O)c1ccoc1)CC2 | -6.3% | / | / | / | /
CC(Oc1ccc(Cl)cc1)C(=O)Nc1ccccc1N1CCOCC1 (stereo unspecified) | -18.3% | ? | 12.6µM* | -28.1 | ?
COc1cc(OC)cc(-c2nc3n(n2)C(c2ccccc2F)C(C(=O)Nc2cccnc2)=C(C)N3)c1 (stereo unspecified) | -4.8% | / | ? | -19.9 | 0.3%[46.1 µM]
CCc1ccc(NC(=O)NNC(=O)c2ccc3ccccc3c2O)cc1 | 13.6% | 5.6% | / | -82.3* | /
O=[N+]([O-])c1cc(C(F)(F)F)ccc1Cl | -15.8% | ? | / | -69.2* | /
Cc1nc2cc(-c3ccsc3-n3c(C)ccc3C)[nH]n2c(=O)c1Cl | 31.6µM* | 19.5% | -29.7% | -12.5 | -1.3%
Cc1ccc(CNC(=O)c2cc(C3CC3)nc3c2cnn3C(C)C)cc1 | -14.7% | ? | / | -5.1 | /
Cc1cccc(C)c1OCC(O)CNC(C)c1ccccc1 (stereo unspecified) | -22.5% | 12.6µM* | ? | -36.3 | ?
COc1ccc(Cl)cc1NC(=O)CSC1=NN2CCCC(=O)N=C2S1 | ? | ? | ? | -71.1* | 6.8%[46.1 µM]
CC(=O)NC1=C(NC2CCS(=O)(=O)C2)C(=O)c2ccccc2C1=O (stereo unspecified) | -39.4% | 7.08µM* | ? | -11.9 | -16.3%
COc1ccc(N/C(N)=N/c2nc(CSc3nnc(C)s3)cc(=O)[nH]2)cc1 | -12.7% | -9.1% | -5.3%[46.1 µM] | -22.3 | ?
CCOc1cc(/C=N\NC(=O)c2ccc(NC(=O)CC)cc2)ccc1OC(=O)c1ccccc1 | 17.3% | 10.9% | ? | ? | 23.1µM*
CN(C)CCC(=O)N1c2ccccc2Sc2ccc(Cl)cc21 | -8.6% | 6.31µM* | ? | ? | -0.2%
O=C(C1CCN(S(=O)(=O)c2ccccc2F)CC1)N1CCc2ccccc21 | -17.7% | 14.2% | / | -67.9* | /
COc1ccc(C(=O)NCCC2=CCCCC2)cc1 | 12.6µM* | 5.9% | 7.31µM* | -4.0 | ?
CCCSc1ncc(Cl)c(C(=O)NCc2ccc(OC)cc2)n1 | -6.9% | / | ? | ? | -11.9%[46.1 µM]
CCCS(=O)(=O)c1nnnn1-c1cccc(OC)c1 | 28.2µM* | 8.91µM* | 25.9µM* | / | -23.0%[14.3 µM]
COc1ccc2nc(C)cc(Nc3ccc(Cl)c(Cl)c3)c2c1 | ? | / | / | -106.1* | ?
Cc1ccc(C)c(S(=O)(=O)c2nnn3c2nc(N2CCCC2)c2sccc23)c1 | 6.0% | / | / | -21.3 | ?
COc1ccc([C@H]2C(C#N)=C(SC)NC3=C2C(=O)CC(C)(C)C3)cc1 | / | / | -8.3% | / | /
O=C1c2ccccc2C(=O)c2ccccc21 | 1.3% | / | / | / | /
SMILES | FMDV antiviral | HCV inhibitor | MARV entry inh | HCMV antiviral | Lassa entry inh
CC(CCc1ccc(O)cc1)N1CCC(Oc2ccc(C(=O)N3CCCC3)cc2)CC1 (stereo unspecified) | -3.8% | -0.6% | 2.2% | -60.3* | 14.0%
CCC(=O)c1cc2c(cc1NC(=O)C(C)C)OCCO2 | -10.2% | 6.31µM* | 0.3% | -23.6 | 12.3%
NC(=O)c1cc(-c2ccccc2)nc(N2CCOCC2)n1 | 0.0% | 5.01µM* | ? | -5.4 | -10.7%
O=C(CN1CCN(C2CCCCC2)CC1)Nc1ccc(Br)cc1 | -7.4% | 10µM* | -22.2%[46.1 µM] | 33.2 | -5.1%
COc1cnn(-c2ccccc2)c(=O)c1SCc1ccc(Cl)c(Cl)c1 | ? | -0.9% | 0.1% | -25.4 | -5.2%
O=C(O)CSC1=c2ccccc2=NC1c1cccs1 (stereo unspecified) | / | / | 8.1% | / | /
Cc1csc2nc(COC(=O)c3ccc(NC(=O)C(C)Oc4ccccc4)cc3)cc(=O)n12 (stereo unspecified) | -18.2% | / | / | -1.0 | ?
Cc1cccc(Nc2nc(N)c([N+](=O)[O-])c(N3CC(C)OC(C)C3)n2)c1 (stereo unspecified) | 3.16µM* | 10µM* | / | 10.2 | /
O=C(CCC(=O)c1ccc(Cl)cc1)OCC(=O)c1ccccc1 | 0.7% | ? | ? | -64.8* | 19.0%
O=C(c1ccc(N2CCN(C(=O)c3ccc(F)cc3F)CC2)cc1)c1cccc(F)c1 | ? | 11.2µM* | / | -35.5 | /
CSc1nc(-c2ccccc2)cc(C)c1C#N | -19.4% | 10µM* | 10.1%[46.1 µM] | 26.0 | -19.7%
CCOC(=O)c1cnc2c(OC)cccc2c1Nc1cccc(O)c1 | 25.1µM* | / | -9.5%[46.1 µM] | ? | -21.9%[46.1 µM]
C=C1C(=O)[C@]23C[C@H]1CCC2[C@@]1(C)C(C[C@@H]3O)[C@](C)(C(=O)OC)CC[C@@H]1O (stereo partly specified) | 20µM* | / | / | -101.9* | /
O=C(Nc1ncccc1O)c1cccc(S(=O)(=O)N2CCN(c3ccc(F)cc3)CC2)c1 | -20.4% | -9.6% | -0.5% | -5.2 | -2.2%
CC1CC(C)CN(CC(=O)N2CCCc3c2c(=O)oc2ccc(OCc4ccccc4)cc32)C1 (stereo unspecified) | ? | 11.2µM* | 10µM* | -6.5 | ?
Cc1ccc(C2CC(C(F)(F)F)n3nc(C(=O)NCc4c(C)nn(C)c4C)c(Cl)c3N2)cc1 (stereo unspecified) | 25.1µM* | 8.91µM* | 11.6µM*! | ? | ?
COc1ccc(-c2c(C)c3ccc(O)c(CN4CCCC4)c3oc2=O)cc1 | -5.3% | / | / | 2.7 | -28.2%[46.1 µM]
Oc1ccc(Br)cc1-c1ccnn1-c1ccccc1 | ? | ? | 8.91µM* | 7.8 | -9.3%
O=C(OCc1ccccc1)c1cccnc1 | / | / | / | 1.6 | /
Cc1ccc(C(=O)NCC(c2cccs2)S(=O)(=O)c2cccs2)cc1 (stereo unspecified) | ? | / | / | 37.5 | -23.1%[46.1 µM]
Cc1cccc(S(=O)(=O)c2c(N)n(/N=C/c3ccccc3)c3nc4ccccc4nc23)c1 | 24.1% | 2.1% | ? | -30.2 | -12.7%
CCN(C(=O)CSc1nc2ccccc2n1CC(=O)Nc1ccc(F)cc1F)c1ccccc1 | 5.4% | / | / | -7.9 | 11.2µM*
COc1cccc(CNC(=O)c2oc3ccc4c(c3c2C)C(=O)CC(C)(C)O4)c1OC | 9.8% | / | 18.5%[46.1 µM] | -6.1 | /
Cn1c(=O)c2cc(NC(=O)NCc3ccc(F)cc3)ccc2n1C/C=C/c1ccccc1 | 19.6% | / | / | -62.9* | /
CCOC(=O)c1c(C)oc2c1cc(NS(=O)(=O)c1ccc(C)cc1)c1ccccc12 | 25.2% | / | / | 28.9 | 1.8%[46.1 µM]
O=C(Nc1nnc(S(=O)(=O)N2CCCc3ccccc32)s1)c1ccccc1 | -0.4% | / | / | 2.4 | ?

High-throughput results: PubChem, National Center for Advancing Translational Sciences (NCATS)
